Test results from PubChem BioAssay (Tox21).
Records with an inconclusive call do not appear. Activity calls are given as the source filed them. Unless noted, the call rests on the fitted dose curve.

Tests used:
[1] = Nuclear factor erythroid 2-related factor 2/antioxidant responsive element (Nrf2/ARE) small molecule agonists: qHTS cell viability counter screen in human keratinocytes (AID 1919968; active means well fitted curve in the direction sought with a large enough effect in the repeat runs; an effect the other way counts as inactive or inconclusive; further: nearly all actives have a fitted effect of over 55% in size)
Procedure, shortened: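 After a 5 h attachment period, ARE-reporter keratinocytes were dosed with compounds in DMSO and then cultured 23 h at 37 C. Cell viability came from CellTiter-Fluor signal read after a further 1 h.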

[2] = Nuclear factor erythroid 2-related factor 2/antioxidant responsive element (Nrf2/ARE) small molecule agonists: luciferase reporter gene qHTS assay in human keratinocytes (AID 1919969); further: nearly all actives have a fitted effect of over 35% in size
[3] = biological target: Gonadotropin-releasing hormone receptor (Homo sapiens) (UniProt P30968); test: Human gonadotropin-releasing hormone receptor (GnRHR) small molecule agonists, calcium flux assay in GnRHR-HEK293 cells (AID 1920063); further: nearly all actives have a fitted effect of over 35% in size
Sequence of Gonadotropin-releasing hormone receptor (Homo sapiens) (P30968 whole entry, looked up): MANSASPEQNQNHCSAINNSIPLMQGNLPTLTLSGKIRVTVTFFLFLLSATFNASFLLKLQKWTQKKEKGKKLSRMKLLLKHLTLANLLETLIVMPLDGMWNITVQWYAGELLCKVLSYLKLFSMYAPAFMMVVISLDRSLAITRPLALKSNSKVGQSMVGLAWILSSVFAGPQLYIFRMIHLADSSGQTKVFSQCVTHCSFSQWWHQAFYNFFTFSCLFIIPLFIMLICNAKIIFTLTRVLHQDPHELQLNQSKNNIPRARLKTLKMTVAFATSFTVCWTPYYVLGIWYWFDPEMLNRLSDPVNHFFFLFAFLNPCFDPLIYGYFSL
Procedure, shortened: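 We seeded human GnRHR-expressing HEK293 cells for 18 hours, loaded them with calcium dye for an hour at 37 C, added test compounds, and recorded fluorescence intensity kinetically for three minutes.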

[4] = biological target: KiSS-1 receptor (Homo sapiens) (UniProt Q969F8); test: Human kisspeptin (KISS1R) small molecule agonists, calcium flux assay in KISS1R-HEK293 cells (AID 1920064; active means well fitted curve in the direction sought with a large enough effect in the repeat runs; an effect the other way counts as inactive or inconclusive)
Sequence of KiSS-1 receptor (Homo sapiens) (Q969F8 whole entry, looked up): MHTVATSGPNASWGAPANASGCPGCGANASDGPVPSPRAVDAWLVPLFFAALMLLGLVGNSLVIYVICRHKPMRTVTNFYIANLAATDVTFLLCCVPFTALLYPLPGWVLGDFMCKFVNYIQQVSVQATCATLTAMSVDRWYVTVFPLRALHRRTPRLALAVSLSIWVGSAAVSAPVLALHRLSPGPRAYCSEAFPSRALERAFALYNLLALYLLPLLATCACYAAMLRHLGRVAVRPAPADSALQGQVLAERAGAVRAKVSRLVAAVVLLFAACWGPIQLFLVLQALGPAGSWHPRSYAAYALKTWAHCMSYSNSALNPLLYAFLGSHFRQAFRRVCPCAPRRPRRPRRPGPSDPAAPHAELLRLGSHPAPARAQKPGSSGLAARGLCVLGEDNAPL
Procedure, shortened: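 Kinetic calcium assay, 1 s sampling over 3 min at Ex/Em 480/540, in HEK293 cells engineered with human KISS1R; compounds delivered in DMSO after 1 h dye loading.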

[5] = G protein-coupled receptor (GPCR) small molecule agonists, calcium flux assay: HEK293 wild type cell line counter screen (AID 1920065)
Procedure, shortened: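 Calcium-sensitive dye, loaded 1 h at 37 C into cells cultured 18 h, reports compound-evoked calcium release as fluorescence (Ex/Em 480/540), measured over 3 min. Agonist mode; 15-point titrations, triplicate.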

[6] = p53 small molecule agonists, cell-based qHTS assay with human liver microsomes (AID 1963577)
Procedure, shortened: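 p53RE-bla reporter cells were pre-incubated 5 h at 37 C, then treated with compounds plus human liver microsomes (0.5 mg/mL final) and NADPH (0.5 mg/mL final) for 16 h at 37 C. Beta-lactamase activity was read by LiveBLAzer fluorescence after 2 h at room temperature.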

[7] = p53 small molecule agonists, cell-based qHTS assay with rat liver microsomes (AID 1963578)
Procedure, shortened: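 p53RE-bla cells were exposed to compounds together with rat liver microsomes (0.5 mg/mL final) and NADPH (0.5 mg/mL final) for 16 h at 37 C, then read by LiveBLAzer beta-lactamase fluorescence after 2 h at room temperature.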

[8] = p53 small molecule agonists, cell-based qHTS assay with human liver microsomes: qHTS cell viability counter screen (AID 1963579); further: nearly all actives have a fitted effect of over 45% in size
Procedure, shortened: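 p53RE-bla cells (4,000/well) were pre-incubated 5 h at 37 C, then given compounds in DMSO plus human liver microsomes (0.5 mg/mL final) and NADPH (0.5 mg/mL final) for 16 h at 37 C. Viability was read by CellTiter-Glo luminescence.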

[9] = p53 small molecule agonists, cell-based qHTS assay with rat liver microsomes: qHTS cell viability counter screen (AID 1963580); further: nearly all actives have a fitted effect of over 45% in size
Procedure, shortened: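 p53RE-bla HCT-116 cells were exposed 16 h at 37 C to compounds with rat liver microsomes (0.5 mg/mL) and NADPH (0.5 mg/mL). Viability was measured in the same wells as ATP content by CellTiter-Glo luminescence.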

[10] = p53 small molecule agonists, cell-based qHTS assay: qHTS cell viability counter screen (AID 1963581); further: nearly all actives have a fitted effect of over 45% in size
Procedure, shortened: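 Following 5 h attachment, HCT-116 p53RE-bla cells took up compound for 16 h at 37 C; the reporter was read with B/G FRET substrate (2 h RT), and viability then via CellTiter-Glo ATP luminescence.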

[11] = p53 small molecule agonists, cell-based qHTS assay (AID 1963582; active means well fitted activation curve with a large enough effect in the signal ratio in the repeat runs, not every such curve was filed as active; the % refers to the signal ratio)
Procedure, shortened: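 In this cell-based concentration-response screen, a p53 response element drives beta-lactamase; cells received DMSO-borne compounds after 5 h culture and were incubated a further 16 h before FRET substrate development.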

[12] = cAMP Responsive Elements (CRE) small molecule agonists, cell-based qHTS assay (AID 1963590)
Procedure, shortened: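 A CRE-responsive beta-lactamase reporter in HEK 293T cells was used. Treatment ran 3 h at 37 C; detection used LiveBLAzer B/G FRET substrate for 2 h at room temperature.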

[13] = cAMP Responsive Elements (CRE) small molecule antagonists, cell-based qHTS assay (AID 1963591; active means well fitted inhibition curve with a large enough effect in the signal ratio in the repeat runs, not every such curve was filed as active; the % refers to the signal ratio)
Procedure, shortened: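 HEK293T cells carrying a CRE-driven beta-lactamase reporter receive compound and NKH477 (0.25 uM final) for 3 h. Fluorescence from LiveBLAzer B/G FRET substrate is read after 2 h at room temperature.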

[14] = biological target: Beta-2 adrenergic receptor (Homo sapiens) (UniProt P07550); test: Adrenergic beta2 receptor (ADRB2) small molecule antagonists, cell-based qHTS assay (AID 1963592); further: series mostly up to about 92 µM; nearly all actives have a fitted effect of over 50% in size
Sequence of Beta-2 adrenergic receptor (Homo sapiens) (P07550 whole entry, looked up): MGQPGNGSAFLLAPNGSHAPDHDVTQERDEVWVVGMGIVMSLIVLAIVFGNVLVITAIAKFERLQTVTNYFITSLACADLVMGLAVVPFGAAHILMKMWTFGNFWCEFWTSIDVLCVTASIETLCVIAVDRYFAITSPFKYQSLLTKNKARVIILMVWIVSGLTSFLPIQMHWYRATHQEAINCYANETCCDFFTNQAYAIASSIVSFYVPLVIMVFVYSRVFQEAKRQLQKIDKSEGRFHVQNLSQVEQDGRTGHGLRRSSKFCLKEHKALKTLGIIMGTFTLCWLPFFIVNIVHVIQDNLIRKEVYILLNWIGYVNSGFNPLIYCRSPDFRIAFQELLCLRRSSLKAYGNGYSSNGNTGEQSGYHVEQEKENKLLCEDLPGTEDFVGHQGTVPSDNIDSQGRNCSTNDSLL
Procedure, shortened: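 Cells (CHO, stable ADRB2 overexpression) incubated 18-20hr at 37C; compounds added from DMSO; agonist mix (1nM isoproterenol, 100uM IBMX, 25uM Ro-20-1724) added; 0.5hr RT; d2-cAMP and anti-cAMP-cryptate added; 1hr RT; 665/615 nm read.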

[15] = biological target: Beta-2 adrenergic receptor (Homo sapiens) (UniProt P07550); test: Adrenergic beta2 receptor (ADRB2) small molecule agonists, cell-based qHTS assay (AID 1963593);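 further: CHO cells stably overexpressing human ADRB2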
Procedure, shortened: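 CHO cells stably over-expressing ADRB2 were plated overnight at 37C, then dosed with compounds plus a stimulation mix containing 100uM IBMX and 25uM Ro-20-1724 for 0.5hr at room temperature. cAMP was measured by HTRF competition, 1hr.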

[16] = biological target: D(2) dopamine receptor (Homo sapiens) (UniProt P14416); test: Dopamine D2 receptor (DRD2) small molecule agonists, cell-based qHTS assay (AID 1963594); further: nearly all actives have a fitted effect of over 35% in size
Sequence of D(2) dopamine receptor (Homo sapiens) (P14416 whole entry, looked up): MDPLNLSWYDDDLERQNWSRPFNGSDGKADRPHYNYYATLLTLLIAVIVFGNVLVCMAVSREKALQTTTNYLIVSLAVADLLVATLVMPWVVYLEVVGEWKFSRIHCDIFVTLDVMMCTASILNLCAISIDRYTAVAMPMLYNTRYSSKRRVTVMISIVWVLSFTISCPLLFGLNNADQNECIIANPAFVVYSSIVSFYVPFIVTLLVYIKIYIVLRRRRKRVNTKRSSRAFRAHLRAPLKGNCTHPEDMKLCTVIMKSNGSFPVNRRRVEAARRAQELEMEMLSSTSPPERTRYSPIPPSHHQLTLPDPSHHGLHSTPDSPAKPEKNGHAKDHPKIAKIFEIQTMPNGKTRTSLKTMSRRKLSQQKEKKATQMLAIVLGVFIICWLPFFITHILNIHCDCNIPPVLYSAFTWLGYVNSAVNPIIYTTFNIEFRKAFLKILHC
Procedure, shortened: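 HEK293 cells stably expressing human DRD2, pre-treated with PDE inhibitor Ro20-1724 (0.1 mM final) and compound 10 min at room temperature, then stimulated with NKH477 (200nM […]) for 30 min. cAMP read by HTRF (665/620 nm).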

[17] = biological target: D(2) dopamine receptor (Homo sapiens) (UniProt P14416); test: Dopamine D2 receptor (DRD2) small molecule antagonists, cell-based qHTS assay (AID 1963595; active means well fitted inhibition curve with a large enough effect in the signal ratio in the repeat runs, with a control signal flat; the % refers to the signal ratio)
Procedure, shortened: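 Cells were plated and grown for 24 h at 37 °C. Ro20-1724 (0.1 mM final) went in first, then compound for 10 min. NKH477 (200 nM) with quinpirole (12 nM) followed for 30 min at RT, then HTRF detection reagents for 1 h.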

Measured: Potency

COc1ccc(C(C)=O)cc1
inactive: [1] | [2] | [3] | [4] | [5] | [6] | [7] | [8] | [9] | [10] | [11] | [12] | [13] | [14] | [15] | [16] | [17]

CCOC(=O)C1=C(C)NC(C)=C(C(=O)OC)C1c1cccc(Cl)c1Cl (centres undefined)
inactive: [1] | [2] | [3] | [4] | [5] | [6] | [7] | [8] | [9] | [10] | [11] | [12] | [13] | [14]

CCOC(=O)c1ncn2c1CN(C)C(=O)c1cc(F)ccc1-2
inactive: [1] | [2] | [3] | [4] | [5] | [6] | [7] | [8] | [9] | [10] | [11] | [12] | [13] | [14] | [15] | [16] | [17]

Cc1[nH]cnc1CN1CCc2c(c3ccccc3n2C)C1=O
inactive: [1] | [2] | [3] | [4] | [5] | [6] | [7] | [8] | [9] | [10] | [11] | [12] | [13] | [14] | [15] | [16] | [17]

CC[N+](CC)(CC)CCOc1cccc(OCC[N+](CC)(CC)CC)c1OCC[N+](CC)(CC)CC
inactive: [1] | [2] | [3] | [4] | [5] | [6] | [7] | [8] | [9] | [10] | [11] | [12] | [13] | [14] | [15] | [16] | [17]

CCCOc1ccc(C(=O)OCCN(CC)CC)cc1N
inactive: [1] | [2] | [3] | [4] | [5] | [6] | [7] | [8] | [9] | [10] | [11] | [12] | [13] | [14] | [15] | [16] | [17]

Oc1c(I)cc(I)c2cccnc12
inactive: [1] | [2] | [3] | [4] | [5] | [6] | [7] | [8] | [9] | [10] | [11] | [12] | [13] | [14] | [16]
